In all, about 320,000 compounds went through this assay and about 2,100 (0.66%) were called active. Another 53% or so got no clear call; they are omitted. The call rests on the fitted dose curve; in most records, active means well fitted inhibition curve with a large enough effect in the signal ratio, with a control signal flat (not every such curve was filed as active); inconclusive means small, poorly fitted or top-dose-only effect, or effect the other way, or a change in a side signal; inactive means flat fitted curve, though single readings scatter; the % refers to the signal ratio. Shown is part of a subset that was picked to be rich in actives.
Assay: qHTS Assay for Lipid Storage Modulators in Drosophila S3 Cells;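 on cell number change: cells counted by Cell Tracker Red CMTPX staining in the red channel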; on lipid storage change, negative = inhibition: on the % scale 0 is the no-effect control and ±100 the full control effect
Conditions: BODIPY lipid droplet fluorescence, 18-24 h, cells fed with added oleic acid; cell number change: measured here: cell count max response; series mostly up to 46.1 µM
Text: NIH Molecular Libraries Probe Production Centers Network [MLPCN] NIH Chemical Genomics Center [NCGC] MLPCN Grant: 1 R03 MH085686-01 Assay Submitter (PI): Beller, Mathias; Max-Planck-Institut fur Biophysikalische Chemie NCGC Assay Overview: Storing lipids as a reservoir for energy or the anabolism of elementary metabolites is a common feature of probably all cells and is conserved from bacteria to humans. The universal cellular lipid storage organelle is the so-called lipid storage droplet (LD). Although ubiquitous, LDs share a simple structure composed of a hydrophobic core that harbors the storage lipids, which is shielded by a droplet-specific phospholipid monolayer to which proteins are attached. The current model of LD biogenesis involves an incorporation of the lipid core into the membrane leaflets of the endoplasmic reticulum (ER) followed by a subsequent budding-like maturation of a LD, which ultimately pinches off. Once released, LD volume can increase by localized lipogenesis or fusion of existing droplet. Storage lipids are re-mobilized enzymatically by lipase activity. Lipase regulation in the adipocyte is heavily studied and involves multiple components including catecholamine signaling, the LD-associated proteins Perilipin and comparative gene identification (CGI-58) and at least two lipases named hormone sensitive lipase (HSL) and adipocyte triglyceride lipase (ATGL). LD regulation outside of the adipocyte is poorly understood and only few components are known. However, there is an urgent need to learn more about ectopic fat depots as mislocalized storage of lipids, for example in the liver or muscle, is an eminent health problem associated with insulin resistance or the metabolic syndrome. We developed a laser-scanning cytometer assay to enable 1,536-well screening and combined the results of the small molecules screen with an RNAi database based on lipid storage.
Triacsin C (Sigma-Aldrich T-4540), an inhibitor of long-chain fatty acyl CoA synthetase that blocks synthesis of triglycerides, was used as a positive control for lipid under-storage. A total of 23 nL of compound solution of different concentrations were transferred to the assay plates using a Kalypsys pin tool equipped with a 1,536-pin array containing 10-nL slotted pins (FP1S10, 0.457-mm diameter, 50.8 mm long; V&P Scientific). One microliter of oleic acid (400 uM) was added, and the plate was lidded with stainless steel rubber gasket lined lids containing pinholes. […] Fluorescence was detected by excitation of the fluorophores with a 488-nm laser on an Acumen Explorer (TTP Lab Tech). The total intensity in channel 2 (500-530 nm) reflected lipid droplet accumulation. Cells were detected using channel 3 (575-640 nm) with 5-um width and 100-um depth filters. The ratio of the number of objects in PMT channel 2 over the number of objects in PMT channel 3 was also calculated. Percent activity was computed relative to an internal control (100% inhibited lipid droplet deposition due to the presence of 20 uM Triacsin C), which was added to 32 wells/plate.
Potency means the concentration at half of the fitted maximal effect.

Which results are given for `CN1C(=O)c2cccc(NC(=O)CCc3ccccc3)c2C1=O`?
Potency: inactive; cell number change: -9.83%

Which results are given for `CC(=O)N(/N=C1\Sc2ccccc2C1=O)c1ccccc1`?
Potency: inactive; cell number change: -6.02%

With `CCOC(=O)Cn1cnc2scc(-c3ccc(C)c(C)c3)c2c1=O` as the molecule, how does the Potency read?
The Potency was “inactive”.

And the cell number change?
Its cell number change is 4.4%.

For `CN(C)C(CNC(=O)CN1C(=O)NC2(CCc3ccccc32)C1=O)c1ccco1` (stereo unspecified), which Potency is on record?
The Potency was “inactive”.

What about the cell number change of the same molecule?
Its cell number change is 6.97%.

Which Potency does the source give for `COC(=O)c1ccc(NS(=O)(=O)c2ccc(OC)cc2)cc1` here?
The Potency was “inactive”.

For `O=C(NCc1cccs1)NC1CCCCC1`, which Potency is on record?
The Potency was “inactive”.

What about the cell number change of the same molecule?
The cell number change was 3.84%.

With `Cc1cccc(C)c1NC(=S)NCCCN1CCCC1=O` as the molecule, how does the Potency read?
Its Potency is 0.461 µM (active).

And the cell number change?
Its cell number change is -0.836%.

For `Cc1ccccc1C(=O)Nc1nnc(SCC(=O)NCc2ccco2)s1`, which Potency is on record?
Its Potency is “inactive”.

What about the cell number change of the same molecule?
The cell number change was -7.23%.

With `O=C(CSC1=NCCS1)N1CCN(c2ccc(Cl)cc2)CC1` as the molecule, how does the Potency read?
The Potency was “inactive”.

What about the cell number change of the same molecule?
The cell number change was 1.49%.

Which Potency does the source give for `CC(=O)N1CCN(c2ccc(NC(=O)c3ccc(N4CCCC4)c([N+](=O)[O-])c3)cc2Cl)CC1` here?
The Potency was “inactive”.

With `Cc1nn(-c2ccccc2)c(=S)n1-c1ccccc1` as the molecule, how does the Potency read?
Its Potency is 32.6 µM (active).

What about the cell number change of the same molecule?
Its cell number change is -7.47%.

With `O=C(NC(Cc1ccccc1)C(=O)O)/C(=C\c1ccccc1)NC(=O)c1ccco1` (stereo unspecified) as the molecule, how does the Potency read?
The Potency was “inactive”.

And the cell number change?
The cell number change was -6.67%.

Which results are given for `Cc1cc(O)ccc1NS(=O)(=O)c1ccc2c3c(cccc13)C(=O)N2`?
Potency: 0.366 µM (active); cell number change: -0.855%

With `O=C(Nc1ccc(Oc2cccnc2)cc1)C1CCN(Cc2cccc(Cl)c2)CC1` as the molecule, how does the Potency read?
Its Potency is “inactive”.

And the cell number change?
The cell number change was 27.9%.

For `CC(C(=O)N1CCc2ccccc21)N1CCc2ccccc2C1` (stereo unspecified), which Potency is on record?
Its Potency is “inactive”.

What about the cell number change of the same molecule?
Its cell number change is -14.5%.

For `CCCC(=O)Nc1cccc(Oc2ccc3c(c2)C(=O)NC3=O)c1`, which Potency is on record?
Its Potency is 1.46 µM (active).

What about the cell number change of the same molecule?
The cell number change was -28.1%.

What does the source list for `COCCCNC(=O)Cc1c(C)c2cc3c(cc2oc1=O)OC(C)(C)CC3`?
Potency: inactive; cell number change: -2.78%

For `Cc1ccc(C(=O)N2CCN(c3ccc(NC(=O)c4ccc5c(c4)OCCO5)cc3)CC2)cc1`, which Potency is on record?
The Potency was “inactive”.

For `NC(=O)c1c(NC(=O)c2ccccc2)sc2c1CCC2`, which Potency is on record?
Its Potency is “inactive”.

What about the cell number change of the same molecule?
Its cell number change is -24.3%.

For `COc1cccc(CN2CCN(C3CCN(c4ccccc4C)CC3)CC2CCO)c1` (stereo unspecified), which Potency is on record?
Its Potency is “inactive”.

And the cell number change?
The cell number change was -24%.

With `COc1ccc(F)cc1S(=O)(=O)Nc1cccc(C(=O)O)c1` as the molecule, how does the Potency read?
The Potency was “inactive”.

Which Potency does the source give for `Cc1cccc(-n2c(=S)[nH]c3nc4c(cc3c2=O)COC(C)(C)C4)c1` here?
Its Potency is “inactive”.

And the cell number change?
Its cell number change is 18.9%.

For `COc1cccc(-c2cc(C(=O)Nc3ccc4c(c3)OCCO4)c3ccccc3n2)c1`, which Potency is on record?
Its Potency is “inactive”.

With `COc1ccccc1Nc1nnc(SCC(=O)c2cc(C)n(CC3CCCO3)c2C)s1` (stereo unspecified) as the molecule, how does the Potency read?
Its Potency is “inactive”.

What about the cell number change of the same molecule?
Its cell number change is 4.55%.

Which results are given for `Cc1ccccc1CN1C[C@@H]2C[C@@H](c3cnc(N4CCOCC4)s3)N3CCC[C@@]23C1=O`?
Potency: inactive; cell number change: 3.26%

For `O=C(NCCN1CCN(C(=O)c2ccc([N+](=O)[O-])cc2)CC1)C(=O)NCc1ccccc1`, which Potency is on record?
The Potency was “inactive”.

And the cell number change?
The cell number change was -7.25%.

Which results are given for `COc1cc(NC(=S)NCc2ccco2)cc(OC)c1OC`?
Potency: inactive; cell number change: -1.1%

With `COc1ccc(CCN(/C=C2\Sc3ccccc3C2=O)C(C)=O)cc1OC` as the molecule, how does the Potency read?
The Potency was “inactive”.

What about the cell number change of the same molecule?
The cell number change was 23.5%.

Which Potency does the source give for `O=C(CSc1ncn[nH]1)Nc1cc(S(=O)(=O)N2CCCC2)ccc1Cl` here?
Its Potency is “inactive”.

Which Potency does the source give for `CCOC(=O)[C@H]1[C@H]2COc3ccc(OC)cc3[C@@H]2N2C(=O)c3ccc(Cl)cc3NC(=O)[C@@]12C` here?
Its Potency is 4.11 µM (active).

And the cell number change?
The cell number change was -6.2%.

Which results are given for `CNc1ccccc1C(C)(C)c1cc(-c2cccc(Br)c2)no1`?
Potency: 1.46 µM (active); cell number change: -5.11%

For `Nc1nc2c(C(=O)N3CCOCC3)nnn2c2ccccc12`, which Potency is on record?
Its Potency is “inactive”.

And the cell number change?
Its cell number change is 6.42%.

With `CN(C(=O)C1CCOC1)c1nnc(-c2cnccn2)s1` (stereo unspecified) as the molecule, how does the cell number change read?
The cell number change was 10.4%.

What about the lipid storage change, negative = inhibition of the same molecule?
Its lipid storage change, negative = inhibition is -5.36% [at 9.22 µM] (inactive).

With `CN1C(=O)C(=C2CCCCCC2)SC1=S` as the molecule, how does the Potency read?
The Potency was “inactive”.

And the cell number change?
Its cell number change is -2.61%.

Which Potency does the source give for `COc1ccccc1C(=O)Nc1ccc2[nH]ncc2c1` here?
Its Potency is “inactive”.

What about the cell number change of the same molecule?
Its cell number change is 0.824%.

Which results are given for `CCOC(=O)C1(Cc2cccc(Cl)c2)CCCN(C(=O)c2cc(C)n(C)n2)C1` (stereo unspecified)?
Potency: inactive; cell number change: 17.5%

Which Potency does the source give for `COc1ccccc1NC(=O)C1CCCN(c2cnccn2)C1` (stereo unspecified) here?
Its Potency is “inactive”.

And the cell number change?
Its cell number change is 17.3%.

Which results are given for `CSc1ccc(S(=O)(=O)Nc2c(C)cccc2C)cc1`?
Potency: inactive; cell number change: 1.28%

What does the source list for `CNc1nc(N)nc(-c2cc(Cl)ccc2OC)n1`?
Potency: inactive; cell number change: -0.358%

Which Potency does the source give for `COc1ccccc1-n1c(C)cc(SC)c(C(C)=O)c1=S` here?
Its Potency is “inactive”.

Which Potency does the source give for `CCOC(=O)c1cc2c(=O)n3cccc(C)c3nc2n(CCCOC)c1=NC(=O)c1cccnc1` here?
The Potency was “inactive”.

What about the cell number change of the same molecule?
Its cell number change is -8.27%.

For `Nc1cc(N)nc(SCCN2CCCCC2)n1`, which Potency is on record?
The Potency was 0.0184 µM (active).

And the cell number change?
Its cell number change is 3.17%.

For `CC(C)(C)C(=O)/C=c1\s/c(=C\c2ccc(-c3ccc([N+](=O)[O-])cc3)o2)c(=O)n1CC(=O)NC(N)=O`, which Potency is on record?
The Potency was 1.03 µM (active).

What about the cell number change of the same molecule?
Its cell number change is -31.4%.

What does the source list for `COc1ccc(C2=NN(C(=O)CSc3ncccn3)C(c3ccc(OC)cc3)C2)cc1` (stereo unspecified)?
Potency: inactive; cell number change: -13.6%

What does the source list for `Cc1ccc(C(=O)c2oc3nc(C)cc(C)c3c2N)cc1`?
Potency: inactive; cell number change: -19%

Which results are given for `COc1ccc(CC(=O)NC2CCN(Cc3nnnn3C(C)(C)C)CC2)cc1OC`?
Potency: 2.59 µM (active); cell number change: -1.5%

Which results are given for `CCOc1ccccc1C(=O)N/N=C/c1coc2ccc(C)cc2c1=O`?
Potency: 10.3 µM (active); cell number change: -20.2%

With `CC(=O)c1ccc(NC(=O)CCCN2C(=O)C(c3ccccc3)Oc3cccnc32)cc1` (stereo unspecified) as the molecule, how does the Potency read?
Its Potency is “inactive”.

And the cell number change?
The cell number change was -3.13%.

Which Potency does the source give for `O=[N+]([O-])c1ccc(N2CCOCC2)cc1NCCCO` here?
Its Potency is “inactive”.

And the cell number change?
The cell number change was 7.85%.

For `CC(=O)/C(=C/Nc1ccc(Oc2ccccc2)cc1)c1ccccc1`, which Potency is on record?
The Potency was “inactive”.

What does the source list for `Cc1ccccc1NC(=O)CN(C)S(=O)(=O)c1ccc2c(c1)n(C)c(=O)c(=O)n2C`?
Potency: 18.4 µM (active); cell number change: 13.4%

Which Potency does the source give for `O=[N+]([O-])c1cccc(S(=O)(=O)NCc2ccncc2)c1` here?
The Potency was 10.3 µM (active).

And the cell number change?
Its cell number change is -3.97%.

Which results are given for `CCN(CC)S(=O)(=O)c1ccc(S(=O)(=O)N(CC(=O)Nc2ccccc2)Cc2ccco2)cc1`?
Potency: inactive; cell number change: -12.6%

Which results are given for `O=C(CCN1C(=O)/C(=C\c2cccs2)SC1=S)Nc1nccs1`?
Potency: inactive; cell number change: -0.135%

With `Cc1nn(-c2ccccc2)c(Cl)c1C(=O)N1CCN(c2ncnc3c2cnn3-c2ccccc2)CC1` as the molecule, how does the Potency read?
The Potency was 7.31 µM (active).

And the cell number change?
The cell number change was -25.9%.

With `CS(=O)(=O)c1ccc(C(=O)NCc2ccc(F)cc2)cc1` as the molecule, how does the Potency read?
Its Potency is “inactive”.

What about the cell number change of the same molecule?
The cell number change was 23%.

With `CSc1nnc(-c2ccncc2)n1CCCN1CCCC1=O` as the molecule, how does the Potency read?
Its Potency is 0.731 µM (active).

What about the cell number change of the same molecule?
Its cell number change is -16.4%.

What does the source list for `CC(O)CCc1nc2ccc(C(=O)O)cc2[nH]1` (stereo unspecified)?
Potency: inactive; cell number change: 3.44%

Which results are given for `Cc1ccccc1C1c2[nH]c3ccccc3c2C[C@H]2C(=O)N(C3CC3)CC(=O)N12` (stereo partly specified)?
Potency: inactive; cell number change: -3.81%

Which results are given for `O=[N+]([O-])c1cccc(S(=O)(=O)N2CCCCC2)c1`?
Potency: inactive; cell number change: 2.7%

Which Potency does the source give for `COc1ccc(NC2CC(=O)N(c3cccc(C)c3)C2=O)cc1` (stereo unspecified) here?
Its Potency is “inactive”.

What about the cell number change of the same molecule?
The cell number change was -0.809%.

With `COc1ccc(CNS(=O)(=O)c2ccc3c(c2)N(C(C)=O)CC(C)S3)cc1` (stereo unspecified) as the molecule, how does the Potency read?
Its Potency is “inactive”.

And the cell number change?
The cell number change was -3.12%.
